Test systems include HT29 colon; SNB-75 CNS; SNB-19 CNS; U251 CNS; PC-3 prostate; SK-MEL-5 melanoma; UACC-62 melanoma; LOX IMVI melanoma; SK-MEL-28 melanoma; SK-MEL-2 melanoma; EKVX NSCLC; SN12C renal; UO-31 renal; TK-10 renal; ACHN renal; CAKI-1 renal; A498 renal; CCRF-CEM leukemia; MOLT-4 leukemia.
Holding throughout (assay): NCI-60 one-dose screen, 48 h (100 = growth as untreated, 0 = no growth, -100 = all killed)
Details in all cases: 10 µM unless noted

Molecules are shown by their SMILES. About 83,000 compounds went through this panel and 20% of them were active in at least one assay; those are over-represented in the sample as a whole.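 Cell lines were cultured in 96-well plates, exposed to a single compound concentration, and assessed for percent growth 48 hours later.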 Unmarked numbers belong to inactive results. Activity calls are given as the source filed them. Rule for the calls: active = growth percent below 10; inactive = the rest.

With `O=C(/C=C/c1ccc(Cl)cc1)c1cccc(Nc2nc(Nc3ccccc3)nc(Nc3ccccc3)n2)c1`, the growth with HT29 colon is 99.1%; in the assay on SNB-75 CNS, 71.9%; in the assay with SNB-19 CNS, 111%; in the assay on U251 CNS it was 82.7%; with PC-3 prostate, 87.9%; in the assay on SK-MEL-5 melanoma it was 85.6%. The growth in the assay with UACC-62 melanoma is 96.9%; in the assay on LOX IMVI melanoma, 88.2%; in the assay with SK-MEL-28 melanoma it was 100%; with SK-MEL-2 melanoma it was 45.7%; in the assay on EKVX NSCLC, 106%; in the assay with SN12C renal, 102%. Besides, the growth is 61.8% in the assay with UO-31 renal; 92.6% with TK-10 renal; 92.9% in the assay on ACHN renal; 83.6% in the assay on CAKI-1 renal; 95.2% in the assay on A498 renal; 76.2% with CCRF-CEM leukemia. Moreover, the growth in the assay with MOLT-4 leukemia is 61.7%.

For `O=C(CCc1nnc(Cn2cnc3nc[nH]c3c2=O)o1)c1nc2ncccc2[nH]1`, the growth was 92% in the assay on HT29 colon; 92.5% in the assay with SNB-75 CNS; 94.6% in the assay on SNB-19 CNS; 101% in the assay with U251 CNS; 105% in the assay on PC-3 prostate; 104% in the assay with SK-MEL-5 melanoma. For the same compound, the growth in the assay with UACC-62 melanoma was 94.3%; with LOX IMVI melanoma it was 88.1%; with SK-MEL-28 melanoma it was 111%; in the assay on SK-MEL-2 melanoma, 103%; in the assay on EKVX NSCLC it was 102%; with SN12C renal, 95.1%. Also, the growth in the assay with UO-31 renal is 80.8%; in the assay with TK-10 renal, 96.9%; in the assay on ACHN renal, 105%; with CAKI-1 renal it was 92.2%; in the assay with CCRF-CEM leukemia, 90.5%; in the assay on MOLT-4 leukemia, 103%.

Take `CC(C)(C)n1cc(-c2ccnc(NCCCNS(=O)(=O)c3ccc(F)cc3)c2)c(-c2cccc(F)c2)n1`: the growth in the assay with HT29 colon was 6.93% (active); with SNB-75 CNS it was 85%; in the assay on SNB-19 CNS, 72.7%; with U251 CNS, 45.5%; with PC-3 prostate it was 46.1%; in the assay with SK-MEL-5 melanoma, 33.7%. For the same compound, the growth with UACC-62 melanoma is 72.7%; with LOX IMVI melanoma it was 33.7%; in the assay with SK-MEL-28 melanoma, 82.4%; in the assay with SK-MEL-2 melanoma it was 88.4%; in the assay on EKVX NSCLC, 57.3%; with SN12C renal, 66.5%. Moreover, the growth in the assay on UO-31 renal is 50.3%; in the assay with TK-10 renal, 97.7%; in the assay on ACHN renal, 61.4%; in the assay with CAKI-1 renal, 53.6%; in the assay with A498 renal, 70.2%; in the assay with CCRF-CEM leukemia, 49.1%. For the same compound, the growth with MOLT-4 leukemia was 41.7%.

Consider `COC(C(=O)[C@@H](O)[C@@H](C)O)[C@@H]1Cc2cc3cc(O[C@H]4C[C@@H](O[C@H]5C[C@@H](O)[C@H](O)C(C)O5)[C@H](O)C(C)O4)cc(O)c3c(O)c2C(=O)[C@H]1O[C@H]1C[C@@H](O[C@H]2C[C@@H](O[C@H]3C[C@@H](OC)[C@H](O)C(C)O3)[C@@H](O)C(C)O2)[C@H](O)C(C)O1` (stereo not given in full), for which the growth is 34.9% in the assay with HT29 colon; 35.7% in the assay with SNB-75 CNS; 40.1% with SNB-19 CNS; 26.5% in the assay on U251 CNS; 42.5% in the assay on PC-3 prostate; 14.6% with SK-MEL-5 melanoma. Moreover, the growth was 0.169% (active) in the assay on UACC-62 melanoma; 17.8% in the assay with LOX IMVI melanoma; 30.7% with SK-MEL-28 melanoma; 33.2% with SK-MEL-2 melanoma; 68.4% with EKVX NSCLC; 33% in the assay with SN12C renal. The growth in the assay with TK-10 renal was 59.5%; in the assay on ACHN renal, 53.6%; in the assay on CAKI-1 renal it was 73.5%; with A498 renal, -5.04% (active); in the assay with CCRF-CEM leukemia it was 68.9%; in the assay with MOLT-4 leukemia it was 48.2%.

As to `COc1ccc(/C(C)=C(/c2ccc(OCCCN(C)C)cc2)c2ccc(OC(=O)Cc3ccccc3)cc2)cc1`, the growth in the assay on HT29 colon is 7.51% (active); in the assay on SNB-75 CNS it was 79%; in the assay with SNB-19 CNS it was 90%; in the assay on U251 CNS, 55.1%; in the assay with PC-3 prostate, 71.9%; with SK-MEL-5 melanoma, 79.5%. In addition, the growth is 70.2% with UACC-62 melanoma; -5.23% (active) with LOX IMVI melanoma; 70.8% with SK-MEL-28 melanoma; 91% in the assay with SK-MEL-2 melanoma; 65.8% with EKVX NSCLC; 82.4% in the assay on SN12C renal. Further, the growth in the assay on UO-31 renal was 53.4%; in the assay on TK-10 renal, 95.2%; with ACHN renal, 87.2%; in the assay with CAKI-1 renal, 92.9%; with A498 renal, 83.1%; in the assay on CCRF-CEM leukemia, 65%. For the same compound, the growth in the assay with MOLT-4 leukemia is 47.5%.

As for `Brc1c2c(c(Br)c3ccccc13)CCCC2`, the growth is 85.2% in the assay on HT29 colon; 97.8% in the assay on SNB-75 CNS; 96.4% in the assay with SNB-19 CNS; 91.2% with U251 CNS; 93.6% in the assay on PC-3 prostate; 98.3% in the assay with SK-MEL-5 melanoma. The growth was 84.9% with UACC-62 melanoma; 100% in the assay on LOX IMVI melanoma; 101% with SK-MEL-28 melanoma; 93.8% with SK-MEL-2 melanoma; 97.2% with EKVX NSCLC; 94.2% in the assay on SN12C renal. Also, the growth in the assay with UO-31 renal was 95.2%; in the assay with TK-10 renal, 99.2%; with ACHN renal, 104%; in the assay on CAKI-1 renal, 99.2%; in the assay with A498 renal it was 94.6%; with CCRF-CEM leukemia it was 96.5%. Moreover, the growth in the assay with MOLT-4 leukemia was 95.8%.

Take `O=C1/C(=C/c2ccc(F)cc2)COc2ccc(O)c(O)c21`: the growth is 13.5% in the assay on HT29 colon; 26.9% in the assay on SNB-75 CNS; 33.4% in the assay with SNB-19 CNS; 1.66% (active) in the assay on U251 CNS; -0.716% (active) with PC-3 prostate; 56.3% in the assay with SK-MEL-5 melanoma. For the same compound, the growth with UACC-62 melanoma is 7.26% (active); in the assay on LOX IMVI melanoma, -85.2% (active); in the assay on SK-MEL-28 melanoma, 44.1%; in the assay with SK-MEL-2 melanoma it was 74.8%; in the assay with EKVX NSCLC, 51.4%; with SN12C renal it was -49.9% (active). Moreover, the growth with UO-31 renal is -96.9% (active); with TK-10 renal, 17.8%; in the assay with ACHN renal, -67.1% (active); in the assay with CAKI-1 renal, 9.04% (active); with A498 renal it was 105%; with CCRF-CEM leukemia, 3.39% (active). Also, the growth in the assay with MOLT-4 leukemia was 4.21% (active).

Regarding `Cc1ccc(Sc2oc(-c3ccc(C)cc3)nc2[P+](c2ccccc2)(c2ccccc2)c2ccccc2)cc1`, the growth with HT29 colon is 1.95% (active); in the assay on SNB-75 CNS, -23.6% (active); with SNB-19 CNS, 14%; in the assay with U251 CNS, 12.9%; in the assay on PC-3 prostate it was 5.64% (active); with SK-MEL-5 melanoma, -97.7% (active). The growth was -38.1% (active) in the assay with UACC-62 melanoma; -69.3% (active) in the assay with LOX IMVI melanoma; 17% in the assay on SK-MEL-28 melanoma; -36% (active) with SK-MEL-2 melanoma; 6.65% (active) in the assay on EKVX NSCLC; 3.64% (active) with SN12C renal. For the same compound, the growth was -22.3% (active) in the assay with UO-31 renal; 22.7% in the assay with TK-10 renal; -6.75% (active) with ACHN renal; -23.2% (active) in the assay on CAKI-1 renal; -40.5% (active) in the assay on A498 renal; -2.03% (active) in the assay with CCRF-CEM leukemia. Further, in the assay with MOLT-4 leukemia, the growth is -25.9% (active).

(Values after PubChem BioAssay (NCI).)
